# PubChem BioAssay (NCI)
# Compounds without any hit were thinned out: in the full panel of roughly 83,000, 20% have a hit.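 Testing used 96-well plates and a 48-hour single-concentration exposure. Example: -40 means 40% of the starting cells died.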 Active and inactive are the calls of the source. How the source made its calls: active means growth percent below 10; inactive means the rest.
# What was measured:
# Assay in all cases: NCI-60 one-dose screen, 48 h (100 = growth as untreated, 0 = no growth, -100 = all killed)
# Details in all cases: 10 µM unless noted
# T-47D breast = test system: T-47D breast
# BT-549 breast = test system: BT-549 breast
# MDA-MB-435 melanoma = test system: MDA-MB-435 melanoma
# SW-620 colon = test system: SW-620 colon
# MCF7 breast = test system: MCF7 breast
# HCT-116 colon = test system: HCT-116 colon
# HCC-2998 colon = test system: HCC-2998 colon
# KM12 colon = test system: KM12 colon
SMILES,growth (T-47D breast),growth (BT-549 breast),growth (MDA-MB-435 melanoma),growth (SW-620 colon),growth (MCF7 breast),growth (HCT-116 colon),growth (HCC-2998 colon),growth (KM12 colon)
CCn1c2ccc(/C=N/N(C)S(=O)(=O)CCN(C)C)cc2c2cc(/C=N/N(C)S(=O)(=O)CCN(C)C)ccc21,88.6% (inactive),72.4% (inactive),62% (inactive),30.6% (inactive),22.1% (inactive),14.3% (inactive),63.4% (inactive),81.4% (inactive)
CCOP(=O)(OCC)OC[C@]12CCC(C)(C)CC1C1=CC[C@@H]3[C@@]4(C)CCCNC(C)(C)[C@@H]4CC[C@@]3(C)[C@]1(C)CC2 (some centres not stated),79.2% (inactive),104% (inactive),90.6% (inactive),66.3% (inactive),35.1% (inactive),20.4% (inactive),26.6% (inactive),88.7% (inactive)
CC[C@]12C=CCN3CC[C@]4(C(=C(C(=O)OC)C1)Nc1cc5c(cc14)[C@@H]1[C@H](O5)[C@@H](O)[C@@]4(CC)CC(C(=O)OC)=C5Nc6cc(O)ccc6[C@@]56CCN1C46)C32 (some centres not stated),6.91% (active),18.8% (inactive),-38.2% (active),2.78% (active),3.26% (active),-70.5% (active),-64.8% (active),-30.2% (active)
CC(=O)c1c([Si](C)(C)C)c2cc(C#N)ccn2c1C(=O)c1ccc(Br)cc1,73.8% (inactive),97.5% (inactive),92.5% (inactive),87.2% (inactive),82.5% (inactive),56% (inactive),89.9% (inactive),88.3% (inactive)
Clc1ccc2c(N/N=C/c3c[nH]c4ccccc34)ccnc2c1,-54.5% (active),-89.1% (active),-92.9% (active),-74.8% (active),-72% (active),-91.9% (active),-92.3% (active),-77.2% (active)
O=C(N/N=C\c1ccc(F)cc1)c1ccc2nc(-c3ccc(Br)cc3)[nH]c2c1,75.6% (inactive),73.5% (inactive),40.7% (inactive),2.87% (active),9.41% (active),-21% (active),31.3% (inactive),16% (inactive)
C#C[C@]1(O)CC[C@H]2[C@@H]3CC=C4c5sc(N6CCN(C)CC6)nc5CC[C@]4(C)[C@H]3CC[C@@]21C,85.7% (inactive),16.9% (inactive),1.24% (active),19.6% (inactive),24.2% (inactive),-41% (active),81.2% (inactive),21.1% (inactive)
CN1CCN(Cc2ccc(NC(=O)c3cncc(C#Cc4cnc5ccc(N6CCOCC6)nn45)c3)cc2C(F)(F)F)CC1,-5.39% (active),-71.7% (active),-65% (active),-19.2% (active),-69% (active),-76.2% (active),-33.2% (active),-46.2% (active)
CCc1cc(OC(=O)N2CCN(CCC(C)(COC(C)(C)C)COC(C)(C)C)CC2)ccc1Nc1cc(-c2ccc(-n3cccn3)cc2)[nH]n1,61% (inactive),108% (inactive),85.3% (inactive),94.8% (inactive),50.1% (inactive),66.3% (inactive),91.5% (inactive),85.6% (inactive)
Cc1ccc(S(=O)(=O)c2nc(-c3ccc(F)cc3)oc2S(C)(=O)=O)cc1,60.8% (inactive),43% (inactive),77.2% (inactive),-66.3% (active),33.6% (inactive),36.3% (inactive),102% (inactive),103% (inactive)
Cc1cc(=O)[nH]c(O)c1C#N,105% (inactive),113% (inactive),105% (inactive),96.6% (inactive),99.9% (inactive),104% (inactive),114% (inactive),102% (inactive)
C/C(CC1(O)C(=O)Nc2ccccc21)=N\O (configuration not stated),83.7% (inactive),101% (inactive),104% (inactive),94.5% (inactive),95.2% (inactive),98.1% (inactive),111% (inactive),101% (inactive)
O=S(=O)(NCCCNc1nccc(-c2[nH]c(-c3ccccc3)nc2-c2ccc(F)c(O)c2)n1)c1cccc2ccccc12,51.3% (inactive),69.2% (inactive),36.9% (inactive),68.9% (inactive),44.9% (inactive),34.6% (inactive),99% (inactive),55.7% (inactive)
Cc1ccccc1NC(=O)Nc1nc2ccc([N+](=O)[O-])cc2s1,-10.8% (active),-2.98% (active),5.39% (active),11.6% (inactive),4.12% (active),2.44% (active),24.6% (inactive),4.18% (active)
O=C1[C@@H]2Cc3c([nH]c4ccccc34)[C@@H](c3ccc(Cl)cc3)N2C(=O)CN1C1CCN(Cc2ccccc2)CC1,81.7% (inactive),77.6% (inactive),64.2% (inactive),65.9% (inactive),19% (inactive),9.43% (active),43.9% (inactive),50.4% (inactive)
C=C(C)[C@@H]1CC[C@]2(C(=O)NC3CCCCC3)CC[C@]3(C)[C@H](CC[C@@H]4[C@@]5(C)CC[C@H](N)C(C)(C)[C@@H]5CC[C@]43C)[C@@H]12,80.6% (inactive),106% (inactive),98% (inactive),75.4% (inactive),24.5% (inactive),7.83% (active),92.1% (inactive),95.8% (inactive)
CCCC/C(=C\c1ccc(O)c(O)c1)C(=O)NC(Cc1ccccc1)C(=O)C(=O)NCCc1ccc(OC)cc1 (configuration not stated),94.9% (inactive),84.1% (inactive),94.3% (inactive),101% (inactive),95% (inactive),92.4% (inactive),102% (inactive),97.9% (inactive)
O=C(CCl)Nc1ccc(NC(=O)c2cc(Cl)ccc2O)c(Cl)c1,81.3% (inactive),65.8% (inactive),66% (inactive),35.2% (inactive),29.1% (inactive),39% (inactive),105% (inactive),75.8% (inactive)
COc1ccc(/C=N/NC(=O)CSc2nc(-c3cnccn3)cc(-c3cccs3)c2C#N)cc1,68.7% (inactive),49.2% (inactive),81.6% (inactive),93% (inactive),76.8% (inactive),22.4% (inactive),79.1% (inactive),64.7% (inactive)
Cn1c(SCC(=O)c2ccco2)nc2ccccc2c1=O,55.3% (inactive),96.5% (inactive),105% (inactive),111% (inactive),18.3% (inactive),102% (inactive),112% (inactive),86.3% (inactive)
CC1(C)CC[C@]2(C(=O)O)CC[C@]3(C)C(=CC[C@@H]4[C@@]5(C)CC[C@H](NOCCCN)C(C)(C)[C@@H]5CC[C@]43C)[C@@H]2C1,73.1% (inactive),80% (inactive),91.7% (inactive),83.8% (inactive),68.2% (inactive),57.2% (inactive),76.3% (inactive),80.9% (inactive)
N#C/C(=C\c1ccc(-c2ccc(Cl)cc2)o1)C(=O)Nc1ncc(Cc2ccc(Br)cc2)s1,18.7% (inactive),24.7% (inactive),11.3% (inactive),-40% (active),30.5% (inactive),-33% (active),62.4% (inactive),9.51% (active)
CSc1ccc(/C(=N/N=C(N)N)c2ccc(F)cc2)cc1,58.1% (inactive),16.2% (inactive),10.6% (inactive),22.2% (inactive),5.11% (active),6.25% (active),-14.1% (active),9.6% (active)
Cc1ccc(S(=O)(=O)NCCCNc2nccc(-c3[nH]c(-c4ccccc4)nc3-c3ccc(F)c(O)c3)n2)cc1,71.1% (inactive),93.1% (inactive),17.6% (inactive),115% (inactive),73.5% (inactive),69.6% (inactive),127% (inactive),83.9% (inactive)
CCCN1C=C/C(=C\C(=O)n2ccc3ccccc32)c2ccccc21,46.6% (inactive),103% (inactive),93% (inactive),86.6% (inactive),64.5% (inactive),69% (inactive),104% (inactive),84.8% (inactive)
CCOC(=O)c1cccnc1Nc1ccc(NC(=O)Nc2ccc(Cl)c(C(F)(F)F)c2)cc1,-1.09% (active),60.9% (inactive),53.1% (inactive),37.1% (inactive),17.8% (inactive),16.4% (inactive),50.4% (inactive),17.5% (inactive)
CCCCCN1C(=O)/C(=c2\sc3n(c2=O)C2C(NN=3)N(CC)C(=O)N2CC)c2cccc(C)c21 (configuration not stated),44% (inactive),68% (inactive),-13.6% (active),43.5% (inactive),18.2% (inactive),32.3% (inactive),86% (inactive),26.6% (inactive)
O=C1/C(=C/c2cc(F)cc(F)c2)Cc2cc3c(cc21)OCO3,47.6% (inactive),35.4% (inactive),-44.3% (active),28.1% (inactive),29% (inactive),26.8% (inactive),65% (inactive),34.6% (inactive)
C#Cc1nc(C(=O)NCCCCCCC(=O)NO)cs1,-38.5% (active),50.3% (inactive),-34.9% (active),0.565% (active),6.97% (active),-18.2% (active),25.9% (inactive),-7.86% (active)
